Sampled rows, rich in hits. Any-hit rate of the full collection: about 2.8%.
POLB inh – blocks human DNA polymerase beta activity. AID 485314. Pol beta primer extension/strand displacement, fluorescence kinetic. P06746. Potency, µM (highest dose often 114 µM), hits mostly inhibitors. 1.3% of 340,000 active
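Pol beta (10 nM) was preincubated with compound for 15 min at room temperature. The reaction was then started with 50 nM substrate and read immediately and after a further 10 min at room temperature.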
PI5P4Ka inh – blocks human PI5P4K alpha kinase activity; P48426; PI5P4Kalpha enzyme, ADP-Glo luminescence, 60 min; hits give low values; max response, %; 1.2% of 330,000 active; AID 652105; active = max response of -50% or lower; inconclusive = between -30% and -50%; inactive = -30% or higher; also: value at the top dose of about 77 µM
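Reactions run in 0.038 M HEPES pH 7.4, 0.28 mM EGTA, 0.1% CHAPS and 5% DMSO, with PI5P4Kalpha, substrate, compound and 5 microM ATP final, one hour at room temperature. Readout is ADP-Glo luminescence.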
WRN helicase inh – blocks human WRN helicase; Q14191; Potency, µM (series often up to 114 µM), hits mostly inhibitors; 0.46% of 360,000 active; WRN helicase unwinding, fluorescent forked duplex, kinetic; also: nearly all actives have a fitted effect of over 55% in size
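Fluorescence dequenching readout, ex 525 nm/em 598 nm, kinetic mode: forked duplex DNA (100 nM final) with adjacent fluorophore and quencher unwound by WRN (20 nM final) with 2 mM ATP. Compound preincubation 15 min, room temperature.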
POLI inh – inhibitors of human DNA polymerase iota; 1% of 390,000 active; Potency, µM (highest dose often 115 µM), usual class: inhibitors; AID 588590; Pol iota fluorescent replication assay, 10 min
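Fluorescent replication assay read twice, at 0 min and 10 min after adding 50 nM (final) substrate. Enzyme (10 nM) and compounds were first incubated 15 min at room temperature; enzyme-free buffer wells were negative controls.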
Pol kappa inh – DNA polymerase kappa (human) inhibition; Q9UBT6; purified Pol kappa, fluorescent DNA synthesis assay, 10 min; Potency, µM (doses to about 107 µM), most hits filed as inhibitors; 0.53% of 400,000 active; AID 588579
Target sequence (Q9UBT6 whole entry, looked up): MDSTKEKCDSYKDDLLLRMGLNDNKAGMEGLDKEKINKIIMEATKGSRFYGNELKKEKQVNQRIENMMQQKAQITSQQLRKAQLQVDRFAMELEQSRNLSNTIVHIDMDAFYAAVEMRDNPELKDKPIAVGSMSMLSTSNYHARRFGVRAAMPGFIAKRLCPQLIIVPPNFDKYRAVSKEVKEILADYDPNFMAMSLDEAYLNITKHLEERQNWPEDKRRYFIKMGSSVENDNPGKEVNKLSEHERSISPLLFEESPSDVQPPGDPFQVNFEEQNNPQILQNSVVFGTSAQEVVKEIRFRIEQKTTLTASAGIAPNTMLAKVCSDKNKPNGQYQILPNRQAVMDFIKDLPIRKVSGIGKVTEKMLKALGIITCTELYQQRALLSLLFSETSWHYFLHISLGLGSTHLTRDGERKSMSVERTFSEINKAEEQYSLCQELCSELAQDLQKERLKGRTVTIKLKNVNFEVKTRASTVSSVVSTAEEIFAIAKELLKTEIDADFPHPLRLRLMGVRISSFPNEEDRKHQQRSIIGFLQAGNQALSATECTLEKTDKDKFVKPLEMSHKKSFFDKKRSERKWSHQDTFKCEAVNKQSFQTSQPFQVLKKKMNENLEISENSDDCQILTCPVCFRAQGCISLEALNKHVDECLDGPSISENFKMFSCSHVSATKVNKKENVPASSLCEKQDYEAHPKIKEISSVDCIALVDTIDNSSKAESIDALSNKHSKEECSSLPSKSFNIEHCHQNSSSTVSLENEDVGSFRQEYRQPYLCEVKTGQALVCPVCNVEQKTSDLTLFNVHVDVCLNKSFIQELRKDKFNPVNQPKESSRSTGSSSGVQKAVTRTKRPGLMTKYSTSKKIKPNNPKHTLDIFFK
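Readout: fluorescence, taken kinetically at 0 and 10 min. Conditions: 10 nM Pol kappa, 15 min RT compound preincubation, 50 nM substrate final. Controls: enzyme-free buffer wells.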
POLH inh – DNA polymerase eta (human) inhibition | Q9Y253 | recombinant Pol eta, fluorescent DNA replication assay | Potency, µM (highest dose often 114 µM), hits mostly inhibitors | 1.2% of 390,000 active | AID 588591
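Fluorescent replication assay: 50 nM final substrate added after a 15 min room-temperature compound preincubation with 10 nM enzyme. Signal taken at 0 min and again at 10 min.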
Large screens that a line does not name were inactive. Unless noted, calls follow the shape of the dose curve; as a rule, active = well fitted curve in the direction sought with a large enough effect; inconclusive = small, poorly fitted or top-dose-only effect, or another doubt; inactive = no such curve, though single readings can be large; an effect the other way counts as inactive or inconclusive.

O=C(NCCc1c[nH]c2ccccc12)C(=O)NCC1OCCN1S(=O)(=O)c1cc(F)ccc1F (stereo unspecified)	none
O=c1[nH]c2ccc(Br)cc2o1	none (no result: POLB inh)
Cn1c2ccccc2c(=O)c2cc(C#CC3=CCCCC3)ccc21	POLI inh 4µM, Pol kappa inh inconclusive, POLH inh 45µM (no result: POLB inh)
NC(=O)CC(NC(=O)Cc1ccc(Cl)cc1)c1ccc(NCCCN2CCCC2=O)c([N+](=O)[O-])c1 (stereo unspecified)	none
CCOc1ccc(S(=O)(=O)N2CCOCC2)cc1NC(=O)CSC(=S)N1CCCC1	none (no result: POLB inh)
O=c1c(O[C@H]2O[C@@H](CO)[C@H](O)[C@@H](O)[C@@H]2O)c(-c2ccc(O)cc2)oc2cc(O)cc(O)c12	POLH inh inconclusive (no result: POLB inh)
CC(=O)Nc1cccc(/C(C)=N/Nc2ccc(S(=O)(=O)Nc3ccccc3C(=O)O)cc2[N+](=O)[O-])c1	PI5P4Ka inh -72, WRN helicase inh inconclusive, POLI inh inconclusive, POLH inh 22µM (no result: POLB inh)
CC(=O)OC1(C(F)(F)F)Oc2ccccc2NC1=O (stereo unspecified)	POLB inh 79.4µM
NS(=O)(=O)c1ccc(NC(=O)COC(=O)COc2ccc(Cl)cc2)cc1	none
N#CC1=C2SCN(Cc3ccccc3)CN2C(=O)CC1c1cccs1 (stereo unspecified)	POLB inh inconclusive, PI5P4Ka inh -59, POLI inh inconclusive
Cc1cc(NS(=O)(=O)c2ccc(NC(=O)CSc3nc4sc(C)c(C)c4c(=O)[nH]3)cc2)no1	none
Cc1[nH]c2ccccc2c1/C=C/c1ccnc2ccccc12	none (no result: POLB inh, PI5P4Ka inh, WRN helicase inh, POLH inh)
CCCCCCc1cc2cc(-c3nnc(-c4ccccc4O)o3)c(=O)oc2cc1O	POLB inh inconclusive, POLI inh inconclusive, POLH inh 1.8µM
O=C(O)CCC(=O)N1CCc2cc(S(=O)(=O)N3CC=C(c4ccccc4)CC3)ccc21	POLB inh 22.4µM, POLI inh inconclusive, Pol kappa inh inconclusive, POLH inh inconclusive
C=CCN(c1ccccc1OC)S(=O)(=O)c1cccc(C(=O)NCC(c2ccc(OC)cc2)N2CCCC2)c1 (stereo unspecified)	none (no result: POLB inh)
CC[n+]1c(/C=C/c2ccc(N(C)C)cc2)ccc2ccccc21	POLB inh 28µM, WRN helicase inh inconclusive, POLH inh inconclusive
Cc1ccc(/C=N/NC(=O)c2cc3c(s2)CCCC3)o1	none (no result: POLB inh)
O=C1/C(=C\c2ccco2)SC(=S)N1C1CCCCC1	POLB inh 45µM (no result: PI5P4Ka inh, WRN helicase inh, POLI inh, Pol kappa inh, POLH inh)
Cn1c(=O)c2c(-c3ccccc3Cl)n(-c3cc(Cl)ccc3O)cc2n(C)c1=O	none (no result: PI5P4Ka inh, WRN helicase inh)
O=C(CCCN1C(=O)/C(=C\c2ccco2)SC1=S)Nc1ccc2ccccc2c1	POLB inh 20µM, POLH inh inconclusive
CCOc1ccc(/C=C2\SC(=S)N(NS(=O)(=O)c3ccc(C)cc3)C2=O)cc1OC	POLH inh inconclusive
O=C(O)c1cc2ccc(O)cc2oc1=O	none (no result: POLB inh, POLI inh, Pol kappa inh)
CC(C)(C)n1ncc2c(=O)n(Cc3ccc(F)c(F)c3F)cnc21	none (no result: POLB inh, PI5P4Ka inh, WRN helicase inh, POLH inh)
O=C1c2ccccc2C(=O)c2c(NCc3cccnc3)cccc21	none
O=C(O)c1ccccc1-c1ccc(/C=C2\SC(=O)N(c3ccccc3)C2=O)o1	POLB inh inconclusive, POLI inh inconclusive, POLH inh inconclusive
N#C/C(=C\c1ccc(-c2cccc(Cl)c2)o1)C(=O)Nc1cccc(C(F)(F)F)c1	POLI inh 89µM (no result: PI5P4Ka inh, WRN helicase inh)
Cc1ccc(S(=O)(=O)/N=C2/C=C(Sc3ncn[nH]3)C(=O)c3ccccc32)cc1	POLB inh inconclusive, PI5P4Ka inh -100, WRN helicase inh 32µM, POLI inh 1.1µM, POLH inh 3.5µM
O=C1C(=O)C(c2ccc(O)cc2O)Oc2cc(O)cc(O)c21 (stereo unspecified)	POLI inh 10µM, Pol kappa inh 12.6µM (no result: POLB inh, PI5P4Ka inh, WRN helicase inh, POLH inh)
COc1ccccc1-c1cn[nH]c(=S)n1	PI5P4Ka inh -70
O=C(/C=C\c1ccco1)Nc1cc([N+](=O)[O-])ccc1F	none
O=C(COc1cccnc1[N+](=O)[O-])Nc1c(Cl)cccc1Cl	none (no result: POLB inh)
C[C@@]12CC[C@@H](C3=C(CCC3)C1)N2c1ccccc1	none (no result: POLB inh, POLI inh, Pol kappa inh, POLH inh)
O=C1NC(=O)/C(=C\c2ccc(Br)o2)S1	POLB inh 18µM, PI5P4Ka inh inconclusive, POLI inh inconclusive, Pol kappa inh 25µM, POLH inh 22µM
COc1ccc2c(c1)c(=O)oc1cc(OCC(=O)N3CCCC(C)C3)ccc12 (stereo unspecified)	POLB inh 4µM, POLI inh inconclusive, POLH inh inconclusive
O=C(Nc1cc(Cl)ccc1Cl)P(=O)(O)c1ccccc1	none (no result: POLB inh)
CCc1ccc(NC(=O)CC2C(=O)N(c3ccc(F)cc3)C(=O)N2Cc2ccc(F)cc2)cc1 (stereo unspecified)	none (no result: PI5P4Ka inh, WRN helicase inh)
O=C(C1Cc2ccccc2CN1S(=O)(=O)c1ccc(F)cc1)N1CCOCC1 (stereo unspecified)	none (no result: PI5P4Ka inh)
COc1ccc(NC(=O)CSc2nc3[nH]c(=O)cc(O)c3s2)cc1OC	POLI inh inconclusive, POLH inh inconclusive (no result: POLB inh)
O=C(Nc1ccc(F)cc1)C(c1cccc(F)c1)N1CCN(C(=O)c2ccco2)CC1 (stereo unspecified)	none (no result: POLB inh, POLI inh, Pol kappa inh, POLH inh)
COc1cc(/C=C2\SC(=S)N(Nc3ccccc3)C2=O)ccc1O	POLB inh 11.2µM, PI5P4Ka inh inconclusive, WRN helicase inh 15.8µM, POLI inh 50.1µM, POLH inh inconclusive
CC1=C(C(=O)OC(C)C)C(c2ccc(F)cc2)NC(=O)N1 (stereo unspecified)	none (no result: PI5P4Ka inh)
CCOC(=O)c1cc(-c2ccc(C)cc2)n(CC(=O)Nc2ccc(OC)cc2OC)c1C	none (no result: PI5P4Ka inh, WRN helicase inh)
COc1ccccc1CNC(=O)C1CCN(S(=O)(=O)c2ccc3nc4c(c(C(=O)O)c3c2)CCCC4)CC1	POLI inh 79µM, POLH inh inconclusive
O=C(CCC(=O)N1CCSc2ccccc21)Nc1ccc(Cl)cc1	none (no result: PI5P4Ka inh, WRN helicase inh)
O=C(NC1CCCCC1)C(c1cccc2ccccc12)n1c(=O)c(-c2ccco2)nc2ccccc21 (stereo unspecified)	PI5P4Ka inh -82 (no result: POLB inh, POLI inh, Pol kappa inh, POLH inh)
Cc1ccc(C(=O)NCC(C)NC(=O)c2ccc(C)c(C)c2)cc1C (stereo unspecified)	none (no result: POLB inh)
CCc1cccc(NC(=O)COC(=O)c2ccccc2OCc2ccccc2Br)c1	none (no result: POLB inh, PI5P4Ka inh, WRN helicase inh, POLH inh)
COc1cc(C(c2c(C)[nH][nH]c2=O)c2c(C)[nH][nH]c2=O)ccc1OC(=O)c1cccc([N+](=O)[O-])c1	POLI inh 10µM
CC(=NNC(=O)c1ccc(NS(=O)(=O)c2ccc(Br)cc2)cc1)c1cccnc1	PI5P4Ka inh -53 (no result: POLB inh)
Cc1ccc(NC2=C(NC(=O)c3ccccc3)C(=O)c3ccccc3C2=O)cc1Cl	PI5P4Ka inh -52.0, POLI inh inconclusive
